The results in this text go back to PubChem BioAssay AID651821 (The Scripps Research Institute Molecular Screening Center, 2012).

SMILES strings stand for the structures. About 4,700 (1.3%) of roughly 370,000 compounds were called active. The sample as a whole holds a higher share of actives than the screen did. A number with no mark means an inactive call.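 The calls were made as follows: active = inhibition above the plate cutoff, the mean of all test compounds on that plate plus 3 SD (cut at about 35% in these data); inactive = the rest.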

Usually inhibition stands for the relative decrease from the control value, in per cent.

This test can be described thus: small molecules binding CAG repeat RNA – biochemical, fluorescence, primary screen (AID 651821).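 Also: 0% = DMSO alone and 100% = 100 µM mitoxantrone as full dye displacement; higher means more dye released from RNA so lower well fluorescence.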 The following applies: r(CAG) RNA repeat, TO-PRO-1 dye displacement fluorescence; at 3 µM; hits give high values.
As for `COc1ccc(CCNC(=O)CSc2nc3c([nH]2)c(=O)n(C)c(=O)n3C)cc1`, the inhibition was 1.31%.

For the compound `O=[N+]([O-])c1cc(Br)c(O)c(/C=N/Nc2nc3ccccc3s2)c1`, the inhibition was 64.1% (active).

On to `CC1=C(C(=O)Nc2cc(C)ccn2)C(c2cnn(C)c2)C2=C(CC(c3ccccc3)CC2=O)N1` (stereo not drawn), for which the inhibition was -6.66%.

Turning to `CCCOc1ccc(Cn2c(O)cc(=O)[nH]c2=O)cc1`, the inhibition was 37.6% (active).

Take `COC(=O)c1cccc(N(C(=O)c2ccco2)C(C(=O)NC2CCCC2)c2ccco2)c1` (stereo not drawn): the inhibition was -6.24%.

Take `Cn1c(SCc2nc3ccccc3s2)nnc1-c1ccc2c(c1)OCO2`: the inhibition was -0.18%.

Consider `O=C(CSc1nc2ccccc2n1Cc1ccccc1)NNC(=S)Nc1ccccc1`, for which the inhibition was 31.7%.

Turning to `Cc1cc(Br)cn2c(Cc3ccccc3C(F)(F)F)c(-c3ccc(C#N)cc3)nc12`, the inhibition was 7.42%.

Regarding `COc1cccc(Cn2cc(COC(=O)Nc3ccc(F)cc3)nn2)c1`, the inhibition was 0.76%.

Consider `CCn1cc(C(=O)NCC2COc3ccccc3O2)c2cc(OC)c(OC)cc2c1=O` (stereo not drawn), for which the inhibition is 53.3% (active).

For the compound `CCOC(=O)c1cccc(NC(=O)CN(C)S(=O)(=O)c2ccc(-c3cocn3)s2)c1`, the inhibition was 2.95%.

For `CC(C)NC(=O)c1ccc(Sc2ccccc2)c([N+](=O)[O-])c1`, the inhibition is -3.38%.

`O=C1OC(NC(=O)c2ccccc2)C(N2CCOCC2)=C1Cl` (stereo not drawn): the inhibition was -0.63%.

Regarding `COc1ccc2c(c1)CN1CN(CCc3ccccc3)S(=O)(=O)CC21` (stereo not drawn), the inhibition was 3.05%.

As for `COC(=O)c1sccc1NS(=O)(=O)c1ccc(F)cc1F`, the inhibition is 1.91%.

In the case of `CC(=O)O[C@H]1CC[C@@]2(C)[C@@H](CC[C@@H]3[C@@H]2CC[C@]2(C)[C@@H](C(C)(C)O)C[C@@H]32)C1`, the inhibition was 5.36%.

Regarding `CN(CCc1ccccc1)C(=O)c1cccc(NC(=O)Cc2ccc([N+](=O)[O-])cc2)c1`, the inhibition is 1.94%.

On to `CCCCNC(=O)C[C@@H]1C(=O)N(CCc2ccc(Cl)cc2)C2=CCCC[C@]21C(=O)OCC`, for which the inhibition is 0.46%.

As to `O=C(O)Cn1cnc2c(NCc3ccccc3)ncnc21`, the inhibition was 2.28%.

For `O=S(=O)(Nc1ncnc2sccc12)c1cccc(F)c1`, the inhibition was 5.08%.

For `Cc1ccc([C@@H]2CC=C(C(=O)O)[C@H](c3cccc(Cl)c3)N2S(=O)(=O)c2ccc(C)cc2)cc1`, the inhibition was 77.2% (active).

In the case of `O=C(N[C@H](C(=O)N1CCC[C@H]1C(=O)NCCc1ccccc1Cl)c1ccccc1)c1ccccc1`, the inhibition was 3.45%.

As to `CN1CCN(S(=O)(=O)c2cccc(C(=O)N3CCc4ccccc43)c2)CC1`, the inhibition is 0.16%.
